Assay [1] is described as follows: qHTS assay to identify small molecule agonists of the androgen receptor (AR) signaling pathway in the presence of an antagonist - cell viability counter screen (AID 1259379). Note: nearly all actives have a fitted effect of over 25% in size. Note: potency is the fitted concentration of half-maximal effect. The procedure, abridged: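 Counter screen for cell viability run in parallel with the AR agonist-mode luciferase assay. MDA-kb2 cells were co-treated with nilutamide (3.0uM final) and compounds, then incubated 16 hr at 37C, and CellTiter-Fluor fluorescence was measured.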
A general note: qHTS replaces the single test concentration by a dilution series.

Assay [2] is described as follows: qHTS assay to identify small molecule agonists of the estrogen receptor beta (ER-beta) signaling pathway - cell viability counter screen (AID 1259380). Note: nearly all actives have a fitted effect of over 30% in size. Note: potency is the fitted concentration of half-maximal effect. The method, boiled down: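 In this qHTS counter screen, HEK293T cells carrying an ER-beta/UAS beta-lactamase reporter, grown in 2% charcoal-stripped FBS, received compound for 16 hr; ATP-based CellTiter-Glo luminescence was then read after 30 min at room temperature.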

The target of assay [3] is Androgen receptor (Homo sapiens) (UniProt P10275). Briefly: qHTS assay to identify small molecule agonists of the androgen receptor (AR) signaling pathway in the presence of an antagonist (AID 1259381; calls by dose curve; note: nearly all actives have a fitted effect of over 15% in size; note: potency is the fitted concentration of half-maximal effect). The method, boiled down:
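AR antagonist background: nilutamide 3.0uM final. Cell line: MDA-kb2, MMTV-driven luciferase, responsive to both AR and GR. Exposure 16hr, 37C, no CO2; ONE-Glo luminescence.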

Assay [4] in a line: qHTS assay to identify small molecule antagonists of the estrogen receptor beta (ER-beta) signaling pathway - cell viability counter screen (AID 1259382). Note: nearly all actives have a fitted effect of over 55% in size. Note: potency is the fitted concentration of half-maximal effect. The procedure, abridged:
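HEK293T ER-beta-UAS-bla, 2% charcoal-stripped FBS; compounds + 1nM E2 16 hr 37C; CellTiter-Glo luminescence, 30 min RT.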

For assay [5], the target named is Estrogen receptor (Homo sapiens) (UniProt P03372). Briefly: qHTS assay to identify small molecule agonists of the estrogen receptor alpha (ER-alpha) signaling pathway in the presence of an antagonist (AID 1259383; calls by dose curve; note: top concentration of the series differs between compounds; nearly all actives have a fitted effect of over 15% in size). The procedure, abridged: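 ER-alpha agonism measured under antagonist challenge: 10.0nM ICI-182,780 (final) plus compound, 15 concentrations, 22hr, VM7Luc4E2 ERE-luciferase cells. Read by luminescence.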
Chain of Estrogen receptor (Homo sapiens) (P03372 whole entry, looked up): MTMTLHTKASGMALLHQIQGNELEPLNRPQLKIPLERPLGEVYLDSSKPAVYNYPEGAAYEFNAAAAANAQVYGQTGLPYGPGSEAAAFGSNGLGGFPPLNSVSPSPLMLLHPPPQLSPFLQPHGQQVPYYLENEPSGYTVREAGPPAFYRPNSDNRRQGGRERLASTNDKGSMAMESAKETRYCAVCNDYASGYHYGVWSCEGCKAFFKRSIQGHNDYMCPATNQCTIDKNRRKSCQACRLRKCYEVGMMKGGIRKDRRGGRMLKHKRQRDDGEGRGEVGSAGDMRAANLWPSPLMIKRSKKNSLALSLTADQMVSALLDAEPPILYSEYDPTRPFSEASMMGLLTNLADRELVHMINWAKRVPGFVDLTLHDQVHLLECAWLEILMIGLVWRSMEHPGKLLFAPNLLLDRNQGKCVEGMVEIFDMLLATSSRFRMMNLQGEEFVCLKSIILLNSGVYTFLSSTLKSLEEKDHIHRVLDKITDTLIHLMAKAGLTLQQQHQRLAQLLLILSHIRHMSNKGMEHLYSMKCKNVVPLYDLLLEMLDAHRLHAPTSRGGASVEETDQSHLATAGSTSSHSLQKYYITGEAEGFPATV

Assay [6] is described as follows: qHTS assay to identify small molecule agonists or antagonists of the thyroid stimulating hormone receptor (TSHR) signaling pathway - wild type cell line counter screen (AID 1259384; calls by dose curve). The method, boiled down: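 Wild-type Hek293 cells, 800/well, 18 h at 37C, then compound with Ro20-1724 for 30 min RT. cAMP by HTRF (cAMP-d2/anti-cAMP cryptate), 1 h RT, fluorescence read. 15 concentrations, triplicates.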

Assay [7] is described as follows: qHTS assay to identify small molecule agonists of the estrogen receptor alpha (ER-alpha) signaling pathway in the presence of an antagonist - cell viability counter screen (AID 1259386).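 Note: cells exposed to compounds for 22 h at 37 °C before the viability read; nearly all actives have a fitted effect of over 30% in size.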 Note: potency is the fitted concentration of half-maximal effect. The procedure, abridged: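 Steps: 5-day stripped-FBS culture; seed and incubate 24hr; add ICI-182,780 (10.0nM final); pin 15-point compound titration; incubate 22hr at 37C; add CellTiter-Fluor at 21hr; read fluorescence.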

For assay [8], the target named is Progesterone receptor (Homo sapiens) (UniProt P06401). In words: qHTS assay to identify small molecule agonists of the progesterone receptor (PR) signaling pathway (AID 1346784; calls by dose curve; note: nearly all actives have a fitted effect of over 30% in size). The method, boiled down:
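Cells (PR-UAS-bla HEK 293T, GripTite) were plated in assay medium containing 2% charcoal-stripped FBS and incubated 6 hr. Test compounds in DMSO were added for 16 hr at 37C. FRET substrate was then loaded for 2 hr at room temperature before fluorescence reading.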

Assay [9] is described as follows: qHTS assay to identify small molecule antagonists of the progesterone receptor (PR) signaling pathway - cell viability counter screen (AID 1346798). Note: nearly all actives have a fitted effect of over 50% in size. Note: potency is the fitted concentration of half-maximal effect. The procedure, abridged: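 Counter screen for cytotoxicity: viability of PR-UAS-bla HEK293T cells was measured with CellTiter-Glo luminescence following 16 hr compound exposure in the presence of R5020.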
Assay [10] is described as follows: qHTS assay to identify small molecule agonists of the progesterone receptor (PR) signaling pathway - cell viability counter screen (AID 1346799; calls by dose curve; note: nearly all actives have a fitted effect of over 45% in size; note: potency is the fitted concentration of half-maximal effect). The method, boiled down:
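Cells (PR-UAS-bla HEK293T) are plated at 3,000/well in 2% charcoal-stripped FBS medium, rested 6 hr, dosed and incubated 16 hr at 37C. CellTiter-Glo is then added and luminescence measured after 30 min at room temperature.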

The target in assay [11] is Thyrotropin-releasing hormone receptor (Homo sapiens) (UniProt P34981). In words: qHTS assay to identify small molecule antagonists of the thyrotropin-releasing hormone receptor (TRHR) signaling pathway (AID 1346877; active = well fitted inhibition curve with a large enough effect in the repeat runs, not every such curve was filed as active; note: potency is the fitted concentration of half-maximal effect). The method, boiled down:
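Human TRHR in HEK293 cells; inhibition of the intracellular calcium rise triggered by 1 nM TRH was followed by fluorescence over 3 min. Compounds were run at 15 concentrations, three replicates each.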

Assay [12] has the same target. Briefly: qHTS assay to identify small molecule agonists of the thyrotropin-releasing hormone receptor (TRHR) signaling pathway (AID 1346891; calls by dose curve; note: potency is the fitted concentration of half-maximal effect;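 for activation: HEK293 cells expressing TRHR with calcium dye readout; series mostly up to about 58 µM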). The method, boiled down: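 Cells: TRHR-Hek293, seeded and incubated 18 h. Dye loading: 2 h at 37 °C. Compound added from DMSO stock by pin tool. Read-out: kinetic calcium fluorescence over 3 min.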
Assay [13] is described as follows: Caspase-3/7 induction in HepG2 cells by small molecules, qHTS assay (AID 1346978). Note: nearly all actives have a fitted effect of over 15% in size. The procedure, abridged:
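Wild-type HepG2 cells, 2,000/well, settled 5 hr at 37 C and 5% CO2, then compound-treated for 17 hr; caspase-3/7 activity read by luminescent Caspase-Glo 3/7 after 30 min at room temperature.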

Assay [14] has as its target Estrogen receptor beta (Homo sapiens) (UniProt Q92731). In words: qHTS assay to identify small molecule antagonists of the estrogen receptor beta (ER-beta) signaling pathway (AID 1259378; active = well fitted inhibition curve with a large enough effect in the signal ratio in the repeat runs, not every such curve was filed as active; the % refers to the signal ratio; note: potency is the fitted concentration of half-maximal effect). The procedure, abridged: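 ER-beta-UAS-bla HEK293T cells in 2% charcoal-stripped FBS medium treated with compound plus 1nM final 17-beta-estradiol for 16 hr at 37C. Beta-lactamase reporter read by FRET substrate fluorescence after 2 hours at room temperature.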

Assay [15] addresses Thyrotropin receptor (Homo sapiens) (UniProt P16473). Briefly: qHTS assay to identify small molecule antagonists of the thyroid stimulating hormone receptor (TSHR) signaling pathway (AID 1259385; calls by dose curve; note: nearly all actives have a fitted effect of over 20% in size; note: potency is the fitted concentration of half-maximal effect). The procedure, abridged: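 TSHR-HEK293 cells (800/well) plated 18 h, then compounds with Ro20-1724 and TSH at 1.5 ng/mL final, 30 min at room temperature. cAMP quantified by HTRF (cAMP-d2/anti-cAMP-cryptate, 1 h); 15 concentrations in triplicate.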

The target of assay [16] is Progesterone receptor (Homo sapiens) (UniProt P06401). Briefly: qHTS assay to identify small molecule antagonists of the progesterone receptor (PR) signaling pathway (AID 1346795; active = well fitted inhibition curve with a large enough effect in the signal ratio in the repeat runs, not every such curve was filed as active; the % refers to the signal ratio). The procedure, abridged:
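Antagonist mode: compounds tested against 1 nM (final) promegestone stimulation in HEK293T cells expressing PR-UAS-bla reporter, 16 hr at 37C, 5% CO2; beta-lactamase activity detected via B/G FRET substrate after 2 hr at room temperature.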

Assay [17] in a line: qHTS assay to identify small molecule antagonists of the TGF-beta/Smad signaling pathway - cell viability counter screen (AID 1346824). Note: nearly all actives have a fitted effect of over 50% in size. Note: potency is the fitted concentration of half-maximal effect. The method, boiled down: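 SBE-bla HEK 293T cells, incubated overnight, then compound plus 0.25 ng/mL TGF-beta1 (stock added) for 5 hr at 37 C. Viability was read in the same wells by CellTiter-Glo luminescence after 30 min at room temperature.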

Assay [18] is described as follows: qHTS assay to identify small molecule agonists of the TGF-beta/Smad signaling pathway - cell viability counter screen (AID 1346829). Note: nearly all actives have a fitted effect of over 45% in size. Note: potency is the fitted concentration of half-maximal effect. The method, boiled down: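 Compound-treated SBE-bla HEK 293T cells (5 hr, 37 C) were assessed for viability with CellTiter-Glo in parallel with the reporter read.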
The nature of assay [19]: qHTS assay to identify small molecule agonists of the TGF-beta/Smad signaling pathway (AID 1346859; active = well fitted activation curve with a large enough effect in the signal ratio in the repeat runs, not every such curve was filed as active; the % refers to the signal ratio; note: series mostly up to about 77 µM). The procedure, abridged:
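Reporter line: HEK 293T with stably integrated SBE-controlled beta-lactamase. Compound exposure lasts 5 hr at 37 C and 5% CO2; substrate loading follows for 2 hr at room temperature, with emission read at 460 and 530 nm.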

A short description of assay [20]: Human pregnane X receptor (PXR) small molecule agonists, qHTS cell viability counter screen (AID 1346977). Note: nearly all actives have a fitted effect of over 50% in size. Note: potency is the fitted concentration of half-maximal effect. The method, boiled down:
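Cytotoxicity counter screen run in the same wells as the PXR luciferase assay, using PXR-Luc HepG2 cells in charcoal-stripped serum medium. Viability: CellTiter-Fluor fluorescence after 24hr compound treatment.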

“And” between values parts separate entries of the source, which are not always exact repeats. Equal entries are not always repeated. Inconclusive results are not listed. Where a structure was tested more than once in an assay, its records may differ in their call. The source made the active and inactive calls. Unless noted, calls come from the whole dose curve; as a rule, active = well fitted curve in the direction sought with a large enough effect in the repeat runs; inconclusive = weak or mixed curves; inactive = no such curve, though single readings can be large; an effect the other way counts as inactive or inconclusive.

The source of these data is PubChem BioAssay (Tox21).

Chain of Thyrotropin-releasing hormone receptor (Homo sapiens) (P34981 whole entry, looked up): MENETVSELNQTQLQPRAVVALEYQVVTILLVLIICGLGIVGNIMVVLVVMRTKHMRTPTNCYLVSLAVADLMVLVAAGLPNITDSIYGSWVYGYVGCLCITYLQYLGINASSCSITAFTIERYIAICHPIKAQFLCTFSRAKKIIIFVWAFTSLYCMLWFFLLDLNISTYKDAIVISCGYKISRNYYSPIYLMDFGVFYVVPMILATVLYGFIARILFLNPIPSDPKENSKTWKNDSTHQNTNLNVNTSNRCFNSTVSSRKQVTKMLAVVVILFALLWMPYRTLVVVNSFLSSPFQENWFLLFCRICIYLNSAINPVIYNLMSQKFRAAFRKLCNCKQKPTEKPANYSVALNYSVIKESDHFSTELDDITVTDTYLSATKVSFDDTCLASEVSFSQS
Chain of Estrogen receptor beta (Homo sapiens) (Q92731 whole entry, looked up): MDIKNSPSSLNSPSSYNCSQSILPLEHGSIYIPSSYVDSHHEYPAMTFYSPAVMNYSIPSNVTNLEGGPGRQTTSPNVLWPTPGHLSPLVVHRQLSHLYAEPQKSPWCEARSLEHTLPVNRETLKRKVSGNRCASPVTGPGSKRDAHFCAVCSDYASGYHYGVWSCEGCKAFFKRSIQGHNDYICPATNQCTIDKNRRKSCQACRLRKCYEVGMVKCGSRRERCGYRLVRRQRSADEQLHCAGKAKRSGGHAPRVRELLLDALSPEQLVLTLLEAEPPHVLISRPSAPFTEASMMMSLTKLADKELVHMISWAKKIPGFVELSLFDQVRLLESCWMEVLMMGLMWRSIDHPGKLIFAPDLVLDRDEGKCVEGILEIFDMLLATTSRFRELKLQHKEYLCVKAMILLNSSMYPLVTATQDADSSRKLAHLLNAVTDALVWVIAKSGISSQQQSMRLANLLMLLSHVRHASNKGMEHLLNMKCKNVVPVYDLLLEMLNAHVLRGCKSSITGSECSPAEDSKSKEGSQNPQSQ
Chain of Androgen receptor (Homo sapiens) (P10275 whole entry, looked up): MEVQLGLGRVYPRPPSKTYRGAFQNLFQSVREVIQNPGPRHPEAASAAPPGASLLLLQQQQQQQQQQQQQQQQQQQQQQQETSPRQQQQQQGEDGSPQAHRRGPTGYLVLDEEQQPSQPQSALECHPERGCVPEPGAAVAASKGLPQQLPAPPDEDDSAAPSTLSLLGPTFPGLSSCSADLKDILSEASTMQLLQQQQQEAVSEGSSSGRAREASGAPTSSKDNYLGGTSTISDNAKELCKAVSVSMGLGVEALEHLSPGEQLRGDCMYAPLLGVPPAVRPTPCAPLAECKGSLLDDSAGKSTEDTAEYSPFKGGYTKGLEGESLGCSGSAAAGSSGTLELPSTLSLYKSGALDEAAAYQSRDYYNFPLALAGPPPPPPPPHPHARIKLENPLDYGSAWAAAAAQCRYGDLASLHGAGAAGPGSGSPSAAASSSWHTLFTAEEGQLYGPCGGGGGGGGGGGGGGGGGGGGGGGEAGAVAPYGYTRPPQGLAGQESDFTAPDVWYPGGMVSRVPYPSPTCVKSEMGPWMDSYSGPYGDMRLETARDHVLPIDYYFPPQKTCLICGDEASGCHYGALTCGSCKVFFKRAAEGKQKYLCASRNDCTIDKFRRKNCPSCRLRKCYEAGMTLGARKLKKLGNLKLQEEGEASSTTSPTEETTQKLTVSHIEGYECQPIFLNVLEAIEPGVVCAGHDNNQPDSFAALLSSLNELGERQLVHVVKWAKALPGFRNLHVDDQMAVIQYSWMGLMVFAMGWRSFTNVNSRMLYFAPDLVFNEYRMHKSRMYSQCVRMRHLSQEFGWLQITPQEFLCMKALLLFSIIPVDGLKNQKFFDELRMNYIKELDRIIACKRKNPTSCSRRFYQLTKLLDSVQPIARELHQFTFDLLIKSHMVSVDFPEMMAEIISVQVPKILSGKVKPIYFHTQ
Chain of Progesterone receptor (Homo sapiens) (P06401 whole entry, looked up): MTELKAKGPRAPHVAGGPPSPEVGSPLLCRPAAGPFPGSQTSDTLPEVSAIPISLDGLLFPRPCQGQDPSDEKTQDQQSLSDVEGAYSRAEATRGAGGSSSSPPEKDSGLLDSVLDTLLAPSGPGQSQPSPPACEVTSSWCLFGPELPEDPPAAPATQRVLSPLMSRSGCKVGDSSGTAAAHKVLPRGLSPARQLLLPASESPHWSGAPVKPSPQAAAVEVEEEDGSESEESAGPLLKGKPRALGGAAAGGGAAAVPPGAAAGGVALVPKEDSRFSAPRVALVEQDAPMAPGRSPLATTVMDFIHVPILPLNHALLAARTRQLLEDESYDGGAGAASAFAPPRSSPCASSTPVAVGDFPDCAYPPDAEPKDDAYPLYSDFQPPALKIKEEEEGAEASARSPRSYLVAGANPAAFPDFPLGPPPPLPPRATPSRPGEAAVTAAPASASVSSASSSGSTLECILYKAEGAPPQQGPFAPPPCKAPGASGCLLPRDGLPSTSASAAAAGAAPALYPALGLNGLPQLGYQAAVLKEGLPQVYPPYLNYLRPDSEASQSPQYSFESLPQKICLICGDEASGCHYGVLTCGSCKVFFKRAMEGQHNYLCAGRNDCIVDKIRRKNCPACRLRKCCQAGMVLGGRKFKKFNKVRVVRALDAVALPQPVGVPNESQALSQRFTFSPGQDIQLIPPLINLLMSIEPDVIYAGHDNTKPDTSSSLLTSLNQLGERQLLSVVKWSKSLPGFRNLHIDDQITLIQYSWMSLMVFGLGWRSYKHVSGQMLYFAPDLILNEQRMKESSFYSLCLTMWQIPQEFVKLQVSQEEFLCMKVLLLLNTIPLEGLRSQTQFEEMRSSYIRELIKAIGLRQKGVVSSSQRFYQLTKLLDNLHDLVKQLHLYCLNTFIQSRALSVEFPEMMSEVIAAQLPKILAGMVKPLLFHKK
Chain of Thyrotropin receptor (Homo sapiens) (P16473 whole entry, looked up): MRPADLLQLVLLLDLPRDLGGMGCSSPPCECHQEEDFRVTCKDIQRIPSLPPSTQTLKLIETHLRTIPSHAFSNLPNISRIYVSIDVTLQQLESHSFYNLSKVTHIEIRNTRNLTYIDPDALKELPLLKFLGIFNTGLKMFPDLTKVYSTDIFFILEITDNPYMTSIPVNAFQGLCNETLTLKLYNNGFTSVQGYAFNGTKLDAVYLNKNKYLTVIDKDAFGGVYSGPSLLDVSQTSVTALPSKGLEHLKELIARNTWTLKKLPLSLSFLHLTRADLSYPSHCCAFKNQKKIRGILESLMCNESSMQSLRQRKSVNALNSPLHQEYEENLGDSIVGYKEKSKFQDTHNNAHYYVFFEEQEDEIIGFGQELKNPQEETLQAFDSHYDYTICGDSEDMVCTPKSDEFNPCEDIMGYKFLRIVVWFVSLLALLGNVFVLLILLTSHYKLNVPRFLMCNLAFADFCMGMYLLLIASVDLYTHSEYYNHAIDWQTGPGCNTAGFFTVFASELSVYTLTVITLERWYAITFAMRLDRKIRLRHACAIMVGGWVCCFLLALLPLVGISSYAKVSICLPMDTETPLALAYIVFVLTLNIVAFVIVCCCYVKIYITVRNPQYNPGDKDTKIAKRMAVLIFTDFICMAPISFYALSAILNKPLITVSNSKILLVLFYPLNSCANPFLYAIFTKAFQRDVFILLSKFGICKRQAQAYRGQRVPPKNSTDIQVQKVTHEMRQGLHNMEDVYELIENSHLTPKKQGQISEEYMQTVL

Take `C[C@H]1O[C@@H](O[C@H]2[C@@H](O)C[C@H](O[C@H]3[C@@H](O)C[C@H](O[C@H]4CC[C@@]5(C)[C@H](CC[C@@H]6[C@@H]5CC[C@]5(C)[C@@H](C7=CC(=O)OC7)CC[C@]65O)C4)O[C@@H]3C)O[C@@H]2C)C[C@H](O)[C@@H]1O`: the Potency result in [1], in assay [5], in assay [7], in assay [8], in assay [11] and in assay [12] was “inactive” each time. In addition, the Potency entry in [13] is “inactive”. The Potency in assay [2] was 43.5 nM (active) and 47.3 nM (active); in assay [3], “inactive and 237 nM (active)”; in [4], 30.8 nM (active) and 42.2 nM (active); in [9], 38.8 nM (active) and 94.4 nM (active); in assay [10], 77.4 nM (active) and 237 nM (active). Further, in assay [6], the outcome was inactive.

For `CCc1cc(C)cc(CC)c1-c1c(OC(=O)C(C)(C)C)n2n(c1=O)CCOCC2`, the Potency entry in assay [14], in assay [2], in [4], in [5], in assay [15] and in assay [8] was “inactive” each time. In addition, the Potency result in assay [16], in assay [9], in assay [10], in assay [17], in [18] and in assay [11] was “inactive” each time. The Potency entry in [12] and in assay [13] was “inactive” in each case. Moreover, the result in [6] and in assay [19] was inactive. In assay [7], the Potency was 34.4 µM (active).

`CC(C)(COCC1CO1)COCC1CO1` (centres undefined): the Potency result in [14], in assay [1], in assay [2], in assay [5], in assay [15] and in [7] was “inactive” in each case. Moreover, the Potency entry in [8], in assay [16], in assay [9], in assay [10], in assay [17] and in assay [18] was “inactive” in each case. For the same compound, the Potency result in [11], in assay [12], in assay [20] and in assay [13] was “inactive” in each case. Besides, the outcome in assay [6] and in assay [19] was inactive.

For the compound `C[As+](C)(C)CC(=O)[O-]`, the Potency entry in assay [1], in assay [2], in [3], in [4], in assay [5] and in [15] was “inactive” throughout. The Potency entry in assay [7], in assay [8], in assay [16], in assay [9], in assay [10] and in assay [17] was “inactive” each time. For the same compound, the Potency result in assay [18], in assay [11], in [12], in [20] and in assay [13] was “inactive” each time. The compound was called inactive in assay [6] and in [19].

As to `CC1CCC(C(C)C)C(OC(=O)c2ccccc2N)C1` (centres undefined), the Potency was 8.51 µM (active) in [14]; 30.2 µM (active) in assay [2]; 60.3 µM (active) in assay [15]; 60.3 µM (active) in [9]; 53.7 µM (active) in assay [10]. Moreover, the Potency entry in assay [1], in assay [5], in assay [11] and in assay [12] was “inactive” in each case. In addition, the compound was called inactive in assay [6] and in assay [19].

For `CC(=O)c1ccc(-c2ccccc2)cc1`, the Potency entry in assay [1], in [2], in assay [3], in assay [4], in [5] and in assay [15] was “inactive” in each case. The Potency entry in [7], in [8], in [9], in assay [10], in assay [17] and in assay [18] was “inactive” in each case. The Potency result in assay [20] and in [13] was “inactive” each time. The compound was called inactive in assay [6] and in [19].

In the case of `CCCCCCCCCCCCCCC(Br)C(=O)O` (centres undefined), the Potency entry in assay [14], in assay [1], in [5], in assay [7], in [8] and in assay [16] was “inactive” throughout. Also, the Potency entry in assay [9], in assay [17], in assay [18], in [11], in assay [12] and in assay [20] was “inactive” throughout. The Potency result in assay [13] is “inactive”. Besides, the compound was called inactive in assay [19].

Turning to `C[C@@H]1CC[C@@]2(OC1)O[C@H]1[C@@H](O)[C@H]3[C@@H]4CC[C@H]5C[C@@H](O[C@@H]6O[C@H](CO)[C@H](O[C@@H]7O[C@H](CO)[C@@H](O)[C@H](O[C@@H]8OC[C@@H](O)[C@H](O)[C@H]8O)[C@H]7O[C@@H]7O[C@H](CO)[C@@H](O)[C@H](O[C@@H]8O[C@H](CO)[C@@H](O)[C@H](O)[C@H]8O)[C@H]7O)[C@H](O)[C@H]6O)[C@H](O)C[C@]5(C)[C@H]4CC[C@]3(C)[C@H]1[C@@H]2C`, the Potency in assay [1] is 57.8 µM (active); in assay [2], 9.16 µM (active); in assay [4], 10.3 µM (active); in assay [15], 4.59 µM (active); in assay [7] it was 72.8 µM (active); in assay [9], 16.3 µM (active). Further, the Potency in assay [10] was 14.5 µM (active); in assay [17] it was 23.2 µM (active); in [18], 20.7 µM (active); in assay [11] it was 0.804 µM (active); in assay [12], 0.655 µM (active); in assay [20], 10.3 µM (active). Also, the Potency entry in assay [3], in [5] and in assay [13] was “inactive” each time. Moreover, the call in assay [6] was inactive.
